# Unmarked numbers belong to inactive results. Records with an inconclusive call do not appear. A call without a number means that no potency is given here. Active and inactive are the calls of the source. Unless noted, calls follow the shape of the dose curve; as a rule, active = well fitted curve in the direction sought with a large enough effect in the repeat runs; inconclusive = weak or mixed curves; inactive = no such curve, though single readings can be large; an effect the other way counts as inactive or inconclusive.
# Assays:
# [1] = qHTS assay to identify small molecule HDAC inhibitors (AID 1259364); also: potency is read from the fitted curve at half-maximal effect;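 also: wild-type HCT-116 cells with endogenous class I/II HDAC activity; nearly all actives have a fitted effect of over 45% in size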; as to activity change, negative = inhibition: top concentration of the series differs between compounds
# In short: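 Screening used wild-type human colon HCT-116 cells incubated overnight, dosed with compounds for 2 hours, and assayed with a homogeneous luminogenic HDAC I/II reagent for 30 minutes at room temperature.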
# [2] = qHTS assay to identify small molecule HDAC inhibitors - cell viability counter screen (AID 1259365); also: series mostly up to about 92 µM; nearly all actives have a fitted effect of over 50% in size
# In short: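 Wild-type HCT-116 cells, 1,500/well, cultured overnight, then compound-treated 2 h at 37 C. Viability measured as ATP luminescence with CellTiter-Glo after 30 min at room temperature.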
# [3] = qHTS assay to identify small molecule antagonists of the sonic hedgehog signaling (Shh) pathway - cell viability counter screen (AID 1259367); also: nearly all actives have a fitted effect of over 55% in size; also: potency is read from the fitted curve at half-maximal effect
# In short: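 Fluorescence read-out (CellTiter-Fluor, 1 hr at 37C) taken after 23 hr compound treatment of 3T3 Gli1-Luc cells stimulated with conditioned medium. Cells were seeded at 2,000 per well and pre-incubated 4 hr.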
# [4] = qHTS assay to identify small molecule agonists of the sonic hedgehog signaling (Shh) pathway (AID 1259368; calls by dose curve; also: nearly all actives have a fitted effect of over 15% in size; also: potency is read from the fitted curve at half-maximal effect;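 as to activity change: NIH/3T3-derived 3T3Gli1-Luc cells carrying a stable Gli1-driven firefly luciferase reporter; series mostly up to about 92 µM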)
# In short: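 Hedgehog pathway agonism scored by increased firefly luciferase luminescence in 3T3Gli1-Luc cells treated 24 hr at 37 C; detection used a 30 min room-temperature reagent incubation.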
# [5] = qHTS assay to identify small molecule antagonists of the sonic hedgehog signaling (Shh) pathway (AID 1259369; calls by dose curve; also: nearly all actives have a fitted effect of over 45% in size; also: potency is read from the fitted curve at half-maximal effect)
# In short: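 NIH/3T3 stable Gli1-Luc clone, 2,000 cells/well, 4hr settle; cpd + conditioned medium 24hr; Luc reagent 30min RT; luminescence.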
# [6] = target: Estrogen receptor beta (Homo sapiens) (UniProt Q92731); assay: qHTS assay to identify small molecule agonists of the estrogen receptor beta (ER-beta) signaling pathway (AID 1259377; active = well fitted activation curve with a large enough effect in the signal ratio in the repeat runs, not every such curve was filed as active; the % refers to the signal ratio)
# Chain of Estrogen receptor beta (Homo sapiens) (Q92731 whole entry, looked up): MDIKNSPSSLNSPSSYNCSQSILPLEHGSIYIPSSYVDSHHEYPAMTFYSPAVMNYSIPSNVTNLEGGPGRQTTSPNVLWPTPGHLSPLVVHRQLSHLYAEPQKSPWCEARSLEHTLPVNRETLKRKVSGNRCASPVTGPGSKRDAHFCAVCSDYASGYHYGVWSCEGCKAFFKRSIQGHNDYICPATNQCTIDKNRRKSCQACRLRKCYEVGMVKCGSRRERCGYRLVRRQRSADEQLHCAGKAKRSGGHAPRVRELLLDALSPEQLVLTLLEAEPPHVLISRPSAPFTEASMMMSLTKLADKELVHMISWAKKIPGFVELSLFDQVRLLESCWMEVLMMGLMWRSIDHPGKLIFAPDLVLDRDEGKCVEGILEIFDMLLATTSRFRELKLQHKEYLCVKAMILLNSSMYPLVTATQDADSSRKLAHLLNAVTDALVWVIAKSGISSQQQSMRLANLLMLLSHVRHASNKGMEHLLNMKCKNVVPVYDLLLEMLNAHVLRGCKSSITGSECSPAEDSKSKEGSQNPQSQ
# In short: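 ER-beta-UAS-bla HEK293T cells in medium with 2% charcoal-stripped FBS were exposed to compounds for 16 h at 37C. Beta-lactamase reporter activity was read as fluorescence after 2 h with LiveBLAzer B/G FRET substrate at room temperature.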
# [7] = target: Estrogen receptor beta (Homo sapiens) (UniProt Q92731); assay: qHTS assay to identify small molecule antagonists of the estrogen receptor beta (ER-beta) signaling pathway (AID 1259378; active = well fitted inhibition curve with a large enough effect in the signal ratio in the repeat runs, not every such curve was filed as active; the % refers to the signal ratio; also: potency is read from the fitted curve at half-maximal effect)
# In short: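 ER-beta-UAS-bla HEK293T cells in 2% charcoal-stripped FBS medium treated with compound plus 1nM final 17-beta-estradiol for 16 hr at 37C. Beta-lactamase reporter read by FRET substrate fluorescence after 2 hours at room temperature.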
# [8] = qHTS assay to identify small molecule agonists of the androgen receptor (AR) signaling pathway in the presence of an antagonist - cell viability counter screen (AID 1259379); also: nearly all actives have a fitted effect of over 25% in size; also: potency is read from the fitted curve at half-maximal effect;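 as to activity change, negative = cytotoxicity: MDA-kb2 human breast cancer cells carrying an MMTV luciferase reporter; series mostly up to about 92 µM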
# In short: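 MDA-kb2 viability measured by CellTiter-Fluor fluorescence in the same wells as the luciferase signal; nilutamide 3.0uM final; 15-point compound titration; 16 hr at 37C.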
# [9] = qHTS assay to identify small molecule agonists of the estrogen receptor beta (ER-beta) signaling pathway - cell viability counter screen (AID 1259380); also: nearly all actives have a fitted effect of over 30% in size; also: potency is read from the fitted curve at half-maximal effect
# In short: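 Measured: luminescence from CellTiter-Glo after 30 min at room temperature, added to wells already read for the LiveBLAzer FRET reporter (2 hr substrate); ER-beta-UAS-bla HEK293T cells had 16 hr compound treatment at 37C, 5% CO2.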
# [10] = qHTS assay to identify small molecule antagonists of the estrogen receptor beta (ER-beta) signaling pathway - cell viability counter screen (AID 1259382); also: nearly all actives have a fitted effect of over 55% in size; also: potency is read from the fitted curve at half-maximal effect; as to activity change, negative = cytotoxicity: series mostly up to about 92 µM
# In short: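 Readout: luminescence, CellTiter-Glo, same wells as bla assay. System: ER-beta-UAS-bla GripTite HEK293T, 2% charcoal-stripped FBS. Exposure: compounds plus 1nM 17-beta-estradiol, 16 hr, 37C.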
# [11] = qHTS assay to identify small molecule agonists of the estrogen receptor alpha (ER-alpha) signaling pathway in the presence of an antagonist - cell viability counter screen (AID 1259386);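 also: cells exposed to compounds for 22 h at 37 °C before the viability read; nearly all actives have a fitted effect of over 30% in size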; also: potency is read from the fitted curve at half-maximal effect; as to activity change, negative = cytotoxicity: series mostly up to about 92 µM
# In short: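 The test measures whether compounds kill ER-alpha reporter cells (VM7Luc4E2) under antagonist co-treatment (ICI-182,780, 10.0nM). Fluorescence from CellTiter-Fluor is read after a 22hr exposure.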
# [12] = target: Progesterone receptor (Homo sapiens) (UniProt P06401); assay: qHTS assay to identify small molecule agonists of the progesterone receptor (PR) signaling pathway (AID 1346784; calls by dose curve; also: nearly all actives have a fitted effect of over 30% in size)
# Chain of Progesterone receptor (Homo sapiens) (P06401 whole entry, looked up): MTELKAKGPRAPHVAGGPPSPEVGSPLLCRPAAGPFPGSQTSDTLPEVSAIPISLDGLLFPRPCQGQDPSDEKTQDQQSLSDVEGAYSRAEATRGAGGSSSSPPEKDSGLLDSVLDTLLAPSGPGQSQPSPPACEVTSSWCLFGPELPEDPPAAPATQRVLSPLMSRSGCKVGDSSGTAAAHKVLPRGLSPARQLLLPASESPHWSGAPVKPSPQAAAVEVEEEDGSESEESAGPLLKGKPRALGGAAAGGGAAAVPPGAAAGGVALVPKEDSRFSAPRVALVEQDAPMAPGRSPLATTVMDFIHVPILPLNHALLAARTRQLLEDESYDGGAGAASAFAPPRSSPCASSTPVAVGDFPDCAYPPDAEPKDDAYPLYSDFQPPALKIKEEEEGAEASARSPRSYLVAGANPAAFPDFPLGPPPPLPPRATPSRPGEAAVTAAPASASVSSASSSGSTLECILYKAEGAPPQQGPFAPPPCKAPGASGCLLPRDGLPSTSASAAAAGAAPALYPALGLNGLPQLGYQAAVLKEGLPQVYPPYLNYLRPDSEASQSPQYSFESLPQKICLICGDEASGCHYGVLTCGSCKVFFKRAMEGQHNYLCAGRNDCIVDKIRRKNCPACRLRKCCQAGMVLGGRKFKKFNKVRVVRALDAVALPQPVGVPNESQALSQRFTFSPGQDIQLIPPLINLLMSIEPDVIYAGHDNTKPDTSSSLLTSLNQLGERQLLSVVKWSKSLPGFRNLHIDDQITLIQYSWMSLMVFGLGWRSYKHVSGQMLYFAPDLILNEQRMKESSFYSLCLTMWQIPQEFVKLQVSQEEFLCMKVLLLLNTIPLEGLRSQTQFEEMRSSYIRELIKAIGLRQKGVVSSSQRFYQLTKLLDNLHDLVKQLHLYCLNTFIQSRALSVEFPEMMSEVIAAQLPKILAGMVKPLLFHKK
# In short: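 PR-UAS-bla HEK 293T cells (beta-lactamase reporter under UAS) in 2% charcoal-stripped FBS, dosed with 23 nL compound after 6 hr, incubated 16hr at 37C. LiveBLAzer B/G FRET substrate added, fluorescence read after 2 hours.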
# [13] = target: Estrogen receptor (Homo sapiens) (UniProt P03372); assay: qHTS assay to identify small molecule agonists of the estrogen receptor alpha (ER-alpha) signaling pathway in the presence of an antagonist (AID 1259383; calls by dose curve; also: top concentration of the series differs between compounds; nearly all actives have a fitted effect of over 15% in size)
# Chain of Estrogen receptor (Homo sapiens) (P03372 whole entry, looked up): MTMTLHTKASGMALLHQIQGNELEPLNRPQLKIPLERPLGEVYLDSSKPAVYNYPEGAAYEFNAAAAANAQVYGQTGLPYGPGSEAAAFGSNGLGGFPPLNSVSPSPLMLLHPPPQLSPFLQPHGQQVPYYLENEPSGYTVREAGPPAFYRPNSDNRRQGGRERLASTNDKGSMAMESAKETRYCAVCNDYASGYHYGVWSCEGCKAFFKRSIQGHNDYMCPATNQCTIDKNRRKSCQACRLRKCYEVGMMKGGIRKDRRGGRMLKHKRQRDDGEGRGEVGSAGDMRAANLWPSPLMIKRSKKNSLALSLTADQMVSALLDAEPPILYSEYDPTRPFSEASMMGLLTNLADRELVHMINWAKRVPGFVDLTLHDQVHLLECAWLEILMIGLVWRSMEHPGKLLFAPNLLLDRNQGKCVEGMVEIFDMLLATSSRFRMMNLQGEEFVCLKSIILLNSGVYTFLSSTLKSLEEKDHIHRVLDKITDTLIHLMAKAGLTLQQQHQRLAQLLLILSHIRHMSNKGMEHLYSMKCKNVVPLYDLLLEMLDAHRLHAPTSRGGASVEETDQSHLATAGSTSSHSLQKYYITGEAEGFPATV
# In short: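 Quantitative HTS confirmation: compounds titrated at 15 concentrations onto estrogen-deprived VM7Luc4E2 cells carrying a four-ERE luciferase construct, with ICI-182,780 present at 10.0nM final. Signal is luminescence after 22hr exposure.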
# [14] = qHTS assay to identify small molecule agonists or antagonists of the thyroid stimulating hormone receptor (TSHR) signaling pathway - wild type cell line counter screen (AID 1259384; calls by dose curve)
# In short: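 Wild-type Hek293 cells, 800/well, 18 h at 37C, then compound with Ro20-1724 for 30 min RT. cAMP by HTRF (cAMP-d2/anti-cAMP cryptate), 1 h RT, fluorescence read. 15 concentrations, triplicates.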
# [15] = target: Androgen receptor (Homo sapiens) (UniProt P10275); assay: qHTS assay to identify small molecule agonists of the androgen receptor (AR) signaling pathway in the presence of an antagonist (AID 1259381; calls by dose curve; also: nearly all actives have a fitted effect of over 15% in size)
# Chain of Androgen receptor (Homo sapiens) (P10275 whole entry, looked up): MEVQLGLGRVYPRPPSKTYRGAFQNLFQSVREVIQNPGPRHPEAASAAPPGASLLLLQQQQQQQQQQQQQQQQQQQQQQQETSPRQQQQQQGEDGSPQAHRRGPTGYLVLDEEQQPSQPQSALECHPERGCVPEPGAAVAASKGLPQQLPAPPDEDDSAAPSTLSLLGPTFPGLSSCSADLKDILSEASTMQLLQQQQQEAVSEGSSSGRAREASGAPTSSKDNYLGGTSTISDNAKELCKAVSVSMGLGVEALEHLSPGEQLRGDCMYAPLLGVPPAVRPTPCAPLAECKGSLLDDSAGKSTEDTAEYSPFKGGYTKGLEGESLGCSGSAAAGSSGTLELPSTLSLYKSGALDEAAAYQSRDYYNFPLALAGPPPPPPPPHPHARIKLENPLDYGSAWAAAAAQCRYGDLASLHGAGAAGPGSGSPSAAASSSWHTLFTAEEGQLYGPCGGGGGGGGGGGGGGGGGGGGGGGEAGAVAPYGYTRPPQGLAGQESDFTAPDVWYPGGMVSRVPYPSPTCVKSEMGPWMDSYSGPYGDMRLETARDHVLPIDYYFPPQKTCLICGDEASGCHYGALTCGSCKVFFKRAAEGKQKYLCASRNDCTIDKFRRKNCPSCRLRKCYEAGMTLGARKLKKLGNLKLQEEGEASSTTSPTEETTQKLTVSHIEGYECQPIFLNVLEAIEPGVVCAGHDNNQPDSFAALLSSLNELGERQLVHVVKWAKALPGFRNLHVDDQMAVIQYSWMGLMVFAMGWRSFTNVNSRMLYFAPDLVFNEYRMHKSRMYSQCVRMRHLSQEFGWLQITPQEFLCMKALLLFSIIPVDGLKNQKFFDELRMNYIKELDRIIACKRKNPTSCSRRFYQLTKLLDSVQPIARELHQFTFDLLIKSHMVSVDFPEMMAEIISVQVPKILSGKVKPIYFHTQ
# In short: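 Luminescent ONE-Glo read, 30min at room temperature, follows 16hr compound exposure (15 concentrations) of MDA-kb2 cells at 37C, 0% CO2, with nilutamide added at 3.0uM final.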
# [16] = target: Progesterone receptor (Homo sapiens) (UniProt P06401); assay: qHTS assay to identify small molecule antagonists of the progesterone receptor (PR) signaling pathway (AID 1346795; active = well fitted inhibition curve with a large enough effect in the signal ratio in the repeat runs, not every such curve was filed as active; the % refers to the signal ratio; also: potency is read from the fitted curve at half-maximal effect)
# In short: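 PR-UAS-bla HEK293T cells with beta-lactamase reporter under UAS control, in 2% charcoal-stripped FBS, treated with compounds plus 1 nM promegestone (R5020, final) for 16 hr at 37C. Read-out: FRET beta-lactamase substrate fluorescence after 2 hr at room temperature.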
# [17] = qHTS assay to identify small molecule agonists of the sonic hedgehog signaling (Shh) pathway - cell viability counter screen (AID 1259366); also: nearly all actives have a fitted effect of over 50% in size; also: potency is read from the fitted curve at half-maximal effect
# In short: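 NIH/3T3-derived Gli1-Luc reporter cells, 2,000 per well, received compound after 4 h and were treated about 23 h at 37C. Viability measured in the same wells by CellTiter-Fluor fluorescence after 1 h.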
# [18] = target: Thyrotropin receptor (Homo sapiens) (UniProt P16473); assay: qHTS assay to identify small molecule antagonists of the thyroid stimulating hormone receptor (TSHR) signaling pathway (AID 1259385; calls by dose curve; also: nearly all actives have a fitted effect of over 20% in size; also: potency is read from the fitted curve at half-maximal effect)
# Chain of Thyrotropin receptor (Homo sapiens) (P16473 whole entry, looked up): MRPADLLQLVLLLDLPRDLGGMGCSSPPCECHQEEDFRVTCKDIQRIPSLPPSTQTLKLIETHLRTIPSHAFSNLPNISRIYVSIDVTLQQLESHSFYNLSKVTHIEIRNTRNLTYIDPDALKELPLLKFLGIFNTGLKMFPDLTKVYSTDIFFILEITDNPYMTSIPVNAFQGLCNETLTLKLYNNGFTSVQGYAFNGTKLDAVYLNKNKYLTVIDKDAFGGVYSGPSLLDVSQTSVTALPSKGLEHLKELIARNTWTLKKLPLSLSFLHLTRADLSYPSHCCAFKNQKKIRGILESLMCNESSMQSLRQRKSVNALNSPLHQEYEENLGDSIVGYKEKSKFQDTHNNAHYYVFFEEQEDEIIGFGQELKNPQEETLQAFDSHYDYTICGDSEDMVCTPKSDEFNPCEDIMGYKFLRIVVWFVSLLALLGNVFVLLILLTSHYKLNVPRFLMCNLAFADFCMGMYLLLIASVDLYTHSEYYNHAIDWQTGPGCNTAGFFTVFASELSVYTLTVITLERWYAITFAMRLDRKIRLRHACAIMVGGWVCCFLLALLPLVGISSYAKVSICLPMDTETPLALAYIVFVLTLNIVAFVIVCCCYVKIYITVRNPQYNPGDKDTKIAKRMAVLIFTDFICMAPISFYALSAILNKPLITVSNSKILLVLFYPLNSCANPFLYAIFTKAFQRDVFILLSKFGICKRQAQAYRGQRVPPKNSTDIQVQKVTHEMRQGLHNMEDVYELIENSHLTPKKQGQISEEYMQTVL
# In short: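 TSHR-HEK293 cells (800/well) plated 18 h, then compounds with Ro20-1724 and TSH at 1.5 ng/mL final, 30 min at room temperature. cAMP quantified by HTRF (cAMP-d2/anti-cAMP-cryptate, 1 h); 15 concentrations in triplicate.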
compound,measurement,setting,value
C=CC(=C)CCC=C(C)C,Potency,[1],inactive
same,Potency,[2],inactive
same,Potency,[3],inactive
same,Potency,[4],inactive
same,Potency,[5],inactive
same,Potency,[6],inactive
same,Potency,[7],inactive
same,Potency,[8],inactive
same,Potency,[9],inactive
same,Potency,[10],inactive
same,Potency,[11],inactive
same,outcome,[12],inactive
Nc1cc(Cl)c([N+](=O)[O-])cc1O,Potency,[1],inactive
same,Potency,[2],inactive
same,Potency,[4],inactive
same,Potency,[8],48.2 µM (active)
same,Potency,[9],inactive
same,Potency,[10],inactive
same,Potency,[13],inactive
same,outcome,[14],inactive
same,Potency,[11],54 µM (active)
same,outcome,[12],inactive
CC(C)(c1cc(Br)c(OCCO)c(Br)c1)c1cc(Br)c(OCCO)c(Br)c1,Potency,[1],inactive
same,Potency,[2],inactive
same,Potency,[3],inactive
same,Potency,[4],inactive
same,Potency,[5],1.89 µM (active)
same,Potency,[6],inactive
same,Potency,[7],4.75 µM (active)
same,Potency,[8],47.5 µM (active)
same,Potency,[9],42.3 µM (active)
same,Potency,[15],inactive
same,Potency,[10],53.3 µM (active)
same,Potency,[13],inactive
same,Potency,[16],5.33 µM (active)
CCCCCCOc1ccc(O)cc1,Potency,[2],inactive
same,Potency,[17],inactive
same,Potency,[4],inactive
same,Potency,[5],inactive
same,Potency,[6],inactive
same,Potency,[8],inactive
same,Potency,[15],inactive
same,Potency,[13],inactive
same,outcome,[14],inactive
same,Potency,[18],inactive
same,Potency,[11],inactive
same,Potency,[16],13.7 µM (active)
CC(NCCC(c1ccccc1)c1ccccc1)c1ccccc1 (stereo not given),Potency,[1],inactive
same,Potency,[2],inactive
same,Potency,[4],inactive
same,Potency,[5],26.6 µM (active)
same,Potency,[7],26.6 µM (active)
same,Potency,[8],23.7 µM (active)
same,Potency,[9],18.8 µM (active)
same,Potency,[15],inactive
same,Potency,[13],inactive
same,outcome,[14],inactive
same,Potency,[18],29.8 µM (active)
same,outcome,[12],inactive
same,Potency,[16],29.8 µM (active)
SCCCCCCCCS,Potency,[2],inactive
same,Potency,[17],inactive
same,Potency,[3],inactive
same,Potency,[4],inactive
same,Potency,[5],inactive
same,Potency,[8],inactive
same,Potency,[9],inactive
same,Potency,[10],inactive
same,outcome,[14],inactive
same,Potency,[11],inactive
same,outcome,[12],inactive
same,Potency,[16],inactive
CC(=O)OC(OC(C)=O)c1ccc([N+](=O)[O-])o1,Potency,[1],inactive
same,Potency,[17],22.1 µM (active)
same,Potency,[3],24.8 µM (active)
same,Potency,[5],8.78 µM (active)
same,Potency,[8],62.2 µM (active)
same,Potency,[9],62.2 µM (active)
same,outcome,[14],inactive
O=C1C=CC(=O)N1c1ccccc1,Potency,[1],27.3 µM (active)
same,Potency,[17],9.69 µM (active)
same,Potency,[3],12.2 µM (active)
same,Potency,[4],inactive
same,Potency,[5],6.11 µM (active)
same,Potency,[6],inactive
same,Potency,[8],61.1 µM (active)
same,Potency,[9],27.3 µM (active)
same,Potency,[15],inactive
same,Potency,[10],48.6 µM (active)
same,Potency,[13],inactive
same,Potency,[11],68.6 µM (active)
S=C(SSSSSSC(=S)N1CCCCC1)N1CCCCC1,"activity change, negative = inhibition",[1],-8.72% [at 19 µM]
same,Potency,[17],5.35 µM (active)
same,Potency,[3],7.56 µM (active)
same,activity change,[4],"-10.5% [at 18.9 µM, active compounds read high]"
same,Potency,[7],13.4 µM (active)
same,"activity change, negative = cytotoxicity",[8],-6.95% [at 19 µM]
same,activation,[13],7.24% [at 19 µM]
same,Potency,[16],13.4 µM (active)
C=CC(=O)OCCOCC(CC)(COCCOC(=O)C=C)COCCOC(=O)C=C,Potency,[1],inactive
same,Potency,[17],5.67 µM (active)
same,Potency,[3],7.14 µM (active)
same,Potency,[4],16 µM (active)
same,Potency,[5],5.67 µM (active)
same,Potency,[8],40.2 µM (active)
same,Potency,[9],89.9 µM (active)
same,outcome,[14],inactive
same,Potency,[18],inactive
same,Potency,[11],35.8 µM (active)
same,Potency,[16],28.4 µM (active)
Cc1c(C)n(Cc2ccccc2)c2ccc(C(=O)OCCN(C)C)cc12,Potency,[2],inactive
same,Potency,[3],inactive
same,Potency,[4],inactive
same,Potency,[5],6.68 µM (active)
same,Potency,[6],inactive
same,Potency,[7],23.7 µM (active)
same,outcome,[14],inactive
same,Potency,[11],inactive
same,outcome,[12],inactive
same,Potency,[16],26.6 µM (active)
